From PubChem BioAssay AID624126 (The Scripps Research Institute Molecular Screening Center, 2012)
Screen size: about 360,000 compounds; about 1,400 (0.39%) were called active. Many of the other results were omitted from the sample, so actives are more common in it than they were. A number with no mark means an inactive call.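 How the source made its calls: active means activation above its plate's cutoff, the mean activation of sample wells plus 3 SD; inactive means the rest.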

Biological target: Muscarinic acetylcholine receptor M4 (Homo sapiens) (UniProt P08173)
Sequence (P08173 whole entry, looked up): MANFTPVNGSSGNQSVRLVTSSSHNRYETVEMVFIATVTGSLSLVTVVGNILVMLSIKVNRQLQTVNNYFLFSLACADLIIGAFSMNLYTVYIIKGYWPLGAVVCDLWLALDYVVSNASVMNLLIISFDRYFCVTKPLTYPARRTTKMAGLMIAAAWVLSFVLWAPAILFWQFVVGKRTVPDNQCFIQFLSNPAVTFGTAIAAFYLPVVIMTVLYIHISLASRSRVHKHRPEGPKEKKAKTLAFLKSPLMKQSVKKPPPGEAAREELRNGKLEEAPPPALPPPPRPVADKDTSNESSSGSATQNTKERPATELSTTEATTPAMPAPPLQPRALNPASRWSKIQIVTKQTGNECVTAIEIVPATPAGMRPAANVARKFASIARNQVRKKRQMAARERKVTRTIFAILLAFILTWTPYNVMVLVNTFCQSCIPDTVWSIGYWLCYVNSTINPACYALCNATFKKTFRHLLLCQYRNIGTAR
Experiment: CHRM4 PAMs potentiating acetylcholine calcium signal – CHO-K1 cells, Fluo-8 calcium fluorescence, primary screen (AID 624126)
Settings: CHO-K1 hM4/Gqi5, Fluo-8 calcium fluorescence, ACh EC20; at 3 µM; stronger effect = higher value; 0% = ACh EC20, 100% = maximal ACh

Structure (SMILES)	activation
CC(C)CCN1C(=O)c2ccc(C(=O)Nc3cccc(S(N)(=O)=O)c3)cc2C1=O	23.1% (active)
O=C1c2cccc3cc(Br)cc(c23)C(=O)N1Nc1ccccc1	21.6% (active)
CC(Oc1ccccc1)C(=O)Nc1c2c(nn1-c1ccccc1)CS(=O)C2 (stereo not given)	-0.93%
CCOC(=O)CNC(=O)CSc1ccc2nnc(-c3cccnc3)n2n1	-1.25%
Cc1c(-c2cccc(Cl)c2)nc2ccccc2c1C(=O)OCC(=O)N(C)C1CCS(=O)(=O)C1 (stereo not given)	22.5% (active)
CCN(CC)S(=O)(=O)c1ccc(NC(=O)c2cccnc2Cl)c(NC(=O)c2cccnc2Cl)c1	2.53%
Cc1ccc(S(=O)(=O)N2CCN(C(=O)COC(=O)c3c(C)cc(C)cc3C)CC2)c(C)c1	-3.37%
CC(C)N=C1CCCC1C(=S)SSC(=S)C1CCCC1=NC(C)C (stereo not given)	7.38%
Nc1nnc(C2CCCC2)s1	-4.96%
Cc1ccc(C(C(=O)NCc2ccco2)N(CC2CCCO2)C(=O)Cn2nnc3ccccc32)cc1 (stereo not given)	4.26%
Cn1c(SCC(=O)c2ccc(F)cc2)nnc1-c1ccccn1	-3.85%
CC(Nc1nc(C(F)(F)F)nc2ccccc12)c1cccs1 (stereo not given)	-11.8%
COc1ccc(-c2c(NC(=O)c3ccco3)oc3ccc(Cl)cc3c2=O)cc1	11.2%
CC(Sc1nnc2c(n1)C1CCC2(C)C1(C)C)C(=O)Nc1ccccc1 (stereo not given)	-0.53%
CC(C)n1ncc2c(C(=O)N3CCN(Cc4cccs4)CC3)cc(C3CC3)nc21	3.71%
CC(C)(C)N1CC(c2nc3ccccc3n2Cc2ccc(F)cc2)CC1=O (stereo not given)	-1.38%
CCCC(C)c1nnc(NC(=O)C2CC(=O)N(c3ccc(OCC)cc3)C2)s1 (stereo not given)	0.96%
CCn1cc(C(=O)NCCO)c(=O)c2cc(F)c(N3CCN(C)CC3)cc21	-4.27%
Cc1cccc(-c2c(NC(=O)c3ccco3)oc3ccc(Cl)cc3c2=O)c1	7.81%
COC(=O)c1ccc(CNC(=O)C2CCC(=O)N(Cc3cccc(F)c3)C2)cc1 (stereo not given)	2.75%
CCCCN1C(=O)c2ccc(C(=O)Nc3ccc(S(=O)(=O)N(C)C)cc3)cc2C1=O	-10.2%
O=C(c1ccc(C(F)(F)F)cc1)C1CCCN(C(=O)c2csnn2)C1 (stereo not given)	5.9%
CCn1c(SCC(=O)Nc2cc(C)ccc2C)nnc1-c1cnccn1	35.7% (active)

Structure (SMILES)	activation
CCOc1ccc(NC(=O)CSc2nc3ccccc3c(=O)n2Cc2cccs2)cc1	-2.3%
O=C(O)CCS(=O)(=O)c1ccc(-c2ccccc2)cc1	20.7% (active)
CCN1CCN(CC(=O)Nc2sc3c(c2C#N)CCC3)CC1	17.1% (active)
Cn1c(CCN2CCN(c3ccccn3)CC2)nc2cc(NS(=O)(=O)c3ccc(F)cc3)ccc21	-13.9%
CC(C)(C)CC(=O)Nc1nnc(SCC(=O)NCc2cccs2)s1	-0.98%
CN(Cc1ccccc1)C(=O)c1ccc(NC2=NC3CS(=O)(=O)CC3S2)cc1 (stereo not given)	-4.53%
Cc1ccc(NC(=O)C2CC2)cc1S(=O)(=O)N1CCOCC1	0.09%
CC(=O)c1c(C)[nH]c(C(=O)N2CCN(S(=O)(=O)c3ccc(F)c(F)c3)CC2)c1C	1.38%
CCOC(=O)C1CCN(C(=O)/C=C/c2cc(OC)c(OC)c(OC)c2)CC1	0.77%
N/C(=N\OC(=O)CCc1ccccc1)c1ccc(Cl)cc1	12.9%
O=C1c2cccc3cccc(c23)C(=O)N1c1cccc(O)c1	-10.1%
Cc1ccc2cccc(O)c2[n+]1[O-]	16.2%
Cc1cc(C)c(S(=O)(=O)NCCCN2CCOCC2)cc1Br	-4.24%
CCCCCCn1cc(C(=O)O)c(=O)c2cc(F)c(N3CCCCC3)cc21	-1.05%
COCc1c(C(=O)OCc2c(C)noc2C)oc2ccccc12	-3.78%
COc1ccc(-c2ccc3c(c2)C2CC3CCN2CCC#N)cc1 (stereo not given)	-4.51%
COc1cccc(NC(=O)Cn2c3ccccc3c3nc4n(c(=O)c32)CCS4)c1	7.32%
CCOC(=O)c1sc(NC(=O)C2CSC3(C)CCC(=O)N23)nc1C (stereo not given)	2.06%
O=C1C=C(c2ccc(Cl)cc2)C(=O)N1Nc1ccccc1	-7.82%
CC1(C(=O)NCc2ccc3c(c2)OCO3)CCN1C(=O)Cc1cccs1 (stereo not given)	3.27%
Cc1cccc(N(C)C(=O)c2cc(S(=O)(=O)N3CCCCC3)c[nH]2)c1	-3.91%
COc1ccc(C(=O)Nc2ccc(S(=O)(=O)Nc3onc(C)c3C)cc2)cc1OC	31.2% (active)
